# Measurements from PubChem BioAssay.
# The source made the active and inactive calls.
# Experiments:
# [1] = tested on: Human papillomavirus type 1a protein E7 (residues 44-93); assay: small molecules binding HPV E7 44-93 – biochemical, small-molecule microarray, residues 44-93, 635 nm fluorescence, primary screen (AID 1108); conditions: fluorescence 635 nm, higher = more signal;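 also: E7 fragment applied at 1 µg/mL in TBST for 1 h at 4 C; score combines spot fluorescence with its signal to noise ratio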
# [2] = hepatitis C replication reporter changes, two-sided – Huh7 cells, luciferase reporter, HCV replication inhibitor project, primary screen (AID 1109); conditions: Huh7 HCV replicon luciferase reporter, 48 h; higher = more signal;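 also: huh7 hepatoma cells harbouring a luciferase neomycin HCV replicon reporter; luciferase luminescence as measure of HCV replicon replication; test concentration not given here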
# [3] = target: Left-right determination factor 2 (Homo sapiens) (UniProt O00292); assay: small molecules binding LEFTY2 protein – biochemical, small-molecule microarray, 635 nm fluorescence scan, primary screen (AID 1110); conditions: higher = more signal
# [4] = target: Calmodulin-1 (Homo sapiens) (UniProt P0DP23); assay: small molecules binding calmodulin-1 with EGTA – biochemical, small-molecule microarray, Cy5-labelled CALM1, profiling panel (AID 1111); conditions: Cy5-CALM1 binding fluorescence, higher = more signal;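 also: labelled calmodulin applied in Tris saline Tween buffer holding calcium plus EGTA and DTT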
# [5] = target: Calmodulin-1 (Homo sapiens) (UniProt P0DP23); assay: small molecules binding Ca-loaded calmodulin-1 – biochemical, small-molecule microarray, Cy5-labelled CALM1, plus calcium, artefact control for SMM control-protein annotation, profiling panel (AID 1112); conditions: Cy5-CALM1 binding fluorescence, higher = more signal;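 also: score merges spot fluorescence with signal to noise from triplicate slides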
# [6] = probe aWnt5a binding to arrayed compounds – biochemical, biotinylated probe, 635/667 nm fluorescence, primary screen (AID 1113); conditions: small-molecule microarray, higher = more signal;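 also: score merges 667 nm fluorescence intensity with signal-to-noise per printed feature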
# [7] = probe aShh binding to arrayed compounds – biochemical, biotinylated probe, 635/667 nm fluorescence, primary screen (AID 1114); conditions: small-molecule microarray, higher = more signal;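 also: probe is biotin-labelled aShh protein from a stem cell growth factor screen; measures binding of labelled protein to compounds printed on the slide; score merges feature fluorescence at 667 nm with signal-to-noise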
# [8] = probe aNog binding to arrayed compounds – biochemical, biotinylated probe, 635/667 nm fluorescence, primary screen (AID 1115); conditions: small-molecule microarray, higher = more signal;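 also: probe is biotinylated aNog protein used at 0.15 µg/mL for 1 h at 4 C; z-score combines 667 nm fluorescence of each spot with its signal to noise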
# [9] = target: Torsin-1A-interacting protein 1 (Homo sapiens) (UniProt Q5JTV8); assay: compound microarray binding of lysate hLAP1 – cell lysate, small-molecule microarray, COS7 lysate, 635/667 nm fluorescence, primary screen (AID 1116); conditions: 635 nm fluorescence, higher = more signal
# [10] = target: Alpha-bungarotoxin (Bungarus multicinctus) (UniProt P60615); assay: compounds binding labelled alpha-BTX control protein – biochemical, small-molecule microarray, Alexa647 label, 635/667 nm fluorescence, artefact control for SMM control protein annotation, profiling panel (AID 1117); conditions: alpha-BTX-A647 binding fluorescence, higher = more signal
# [11] = target: Albumin (Bos taurus) (UniProt P02769); assay: compounds binding labelled BSA control protein – biochemical, small-molecule microarray, Alexa647 label, 635/667 nm fluorescence, artefact control for SMM control protein annotation, profiling panel (AID 1118); conditions: BSA-A647 binding, fluorescence 635 nm, higher = more signal;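 also: score merges 667 nm emission intensity and signal-to-noise per printed compound spot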
# [12] = probe aXIP binding to arrayed compounds – biochemical, NeuroSMM set, 635/667 nm fluorescence, primary screen (AID 1119); conditions: small-molecule microarray, higher = more signal, called active from +8 up or from −8 down;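 also: probe is the protein aXip251-270 applied at 1 µg/mL to compound-printed slides; binding of probe to printed compounds measured as 667 nm fluorescence plus signal to noise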
# [13] = probe aNOTCH3 binding on compound microarray – biochemical, small-molecule microarray, 635/667 nm fluorescence, primary screen (AID 1120); conditions: higher = more signal;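 also: probe is a biotin-tagged antibody raised against NOTCH3 rather than NOTCH3 protein; score merges spot fluorescence near 667 nm with spot signal to noise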
# [14] = probe aNOTCH2 binding on compound microarray – biochemical, small-molecule microarray, 635/667 nm fluorescence, primary screen (AID 1121); conditions: higher = more signal;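 also: score merges feature fluorescence read at 667 nm with its signal to noise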
# [15] = target: Carbonic anhydrase 2 (Homo sapiens) (UniProt P00918); assay: compounds binding carbonic anhydrase 2 – biochemical, small-molecule microarray, Alexa647-labelled CAII, profiling panel (AID 1122); conditions: CAII-A647 binding fluorescence, higher = more signal
# [16] = COS7 lysate on small-molecule microarray, probe aHis, 635 nm (AID 1123); conditions: COS7 cell lysate, fluorescence, higher = more signal;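 also: z-score combines 667nm fluorescence intensity with signal-to-noise per printed compound spot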
# [17] = probe aLAP1 signal on lysate-treated microarray – cell lysate, small-molecule microarray, COS7 lysate, primary screen (AID 1124); conditions: probe aLAP1, fluorescence, higher = more signal;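 also: lysate comes from COS7 cells expressing LAP1 and is applied at 0.3 µg/mL; score merges spot fluorescence near 667 nm with signal-to-noise over triplicate slides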
# [18] = tested on: Sam68 (KHDRBS1); assay: compounds binding KHDRBS1 protein – biochemical, small-molecule microarray, 635 nm fluorescence, primary screen (AID 1125); conditions: higher = more signal;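 also: score merges 667 nm channel intensity with signal to noise over triplicate slides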
# [19] = tested on: Chordin-like protein 2 (CHRDL2); assay: compounds binding chordin-like 2 – biochemical, small-molecule microarray, 635 nm fluorescence, primary screen (AID 1126); conditions: fluorescence 635 nm, higher = more signal;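 also: printed compound slides probed with Chrdl2 protein at 4 µg/mL for 1 h at 4 C; score merges 667 nm emission intensity with signal to noise over three replicate slides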
# [20] = target: Concanavalin-A (Canavalia ensiformis) (UniProt P02866); assay: compounds binding concanavalin A lectin – biochemical, small-molecule microarray, Alexa647 label, 635 nm, artefact control for SMM control protein annotation, primary screen (AID 1127); conditions: ConA-A647 binding fluorescence, higher = more signal;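 also: z combines 667 nm emission intensity with signal-to-noise across three replicate slides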
# Chain of Concanavalin-A (Canavalia ensiformis) (P02866 whole entry, looked up): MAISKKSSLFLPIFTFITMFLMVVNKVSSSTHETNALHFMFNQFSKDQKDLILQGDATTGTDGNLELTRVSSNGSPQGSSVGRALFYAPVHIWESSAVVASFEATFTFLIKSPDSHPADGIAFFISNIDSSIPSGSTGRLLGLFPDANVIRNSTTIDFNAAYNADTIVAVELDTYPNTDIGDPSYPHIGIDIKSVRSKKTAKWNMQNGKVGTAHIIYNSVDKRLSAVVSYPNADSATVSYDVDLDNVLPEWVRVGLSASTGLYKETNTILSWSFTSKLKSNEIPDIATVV
# Chain of Torsin-1A-interacting protein 1 (Homo sapiens) (Q5JTV8 whole entry, looked up): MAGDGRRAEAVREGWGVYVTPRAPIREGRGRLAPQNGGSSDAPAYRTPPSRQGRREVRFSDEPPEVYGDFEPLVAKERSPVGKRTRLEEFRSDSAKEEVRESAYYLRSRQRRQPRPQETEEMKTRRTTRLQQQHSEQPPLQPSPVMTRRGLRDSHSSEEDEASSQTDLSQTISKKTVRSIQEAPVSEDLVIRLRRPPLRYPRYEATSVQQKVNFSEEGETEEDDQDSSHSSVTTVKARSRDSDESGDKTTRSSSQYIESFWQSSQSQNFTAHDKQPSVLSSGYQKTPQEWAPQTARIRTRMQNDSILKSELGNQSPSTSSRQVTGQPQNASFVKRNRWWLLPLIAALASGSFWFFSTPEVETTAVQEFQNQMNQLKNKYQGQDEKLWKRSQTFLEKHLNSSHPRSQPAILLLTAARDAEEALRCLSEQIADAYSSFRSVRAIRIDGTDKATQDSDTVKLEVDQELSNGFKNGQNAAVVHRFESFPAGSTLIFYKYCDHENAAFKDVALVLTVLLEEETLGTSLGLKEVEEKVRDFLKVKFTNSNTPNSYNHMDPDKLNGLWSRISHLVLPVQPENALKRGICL
# Chain of Alpha-bungarotoxin (Bungarus multicinctus) (P60615 whole entry, looked up): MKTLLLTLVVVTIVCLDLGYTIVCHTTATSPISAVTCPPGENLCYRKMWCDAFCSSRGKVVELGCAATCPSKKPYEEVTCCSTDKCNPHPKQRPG
# Chain of Albumin (Bos taurus) (P02769 whole entry, looked up): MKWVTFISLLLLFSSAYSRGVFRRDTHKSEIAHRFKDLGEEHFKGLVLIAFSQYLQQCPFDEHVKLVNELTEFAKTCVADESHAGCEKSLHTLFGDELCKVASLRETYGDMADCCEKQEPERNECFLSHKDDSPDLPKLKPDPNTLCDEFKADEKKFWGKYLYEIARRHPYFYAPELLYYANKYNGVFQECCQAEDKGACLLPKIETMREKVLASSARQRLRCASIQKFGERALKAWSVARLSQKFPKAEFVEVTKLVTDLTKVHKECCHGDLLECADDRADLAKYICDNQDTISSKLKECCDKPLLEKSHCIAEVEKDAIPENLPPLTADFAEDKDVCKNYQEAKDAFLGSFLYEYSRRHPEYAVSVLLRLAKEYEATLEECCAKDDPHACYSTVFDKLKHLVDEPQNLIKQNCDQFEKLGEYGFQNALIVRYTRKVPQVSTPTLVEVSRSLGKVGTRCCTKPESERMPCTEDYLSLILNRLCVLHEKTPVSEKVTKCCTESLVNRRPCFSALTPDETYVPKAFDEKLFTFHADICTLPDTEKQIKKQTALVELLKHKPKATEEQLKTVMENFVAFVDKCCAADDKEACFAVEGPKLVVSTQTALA
# Chain of Left-right determination factor 2 (Homo sapiens) (O00292 whole entry, looked up): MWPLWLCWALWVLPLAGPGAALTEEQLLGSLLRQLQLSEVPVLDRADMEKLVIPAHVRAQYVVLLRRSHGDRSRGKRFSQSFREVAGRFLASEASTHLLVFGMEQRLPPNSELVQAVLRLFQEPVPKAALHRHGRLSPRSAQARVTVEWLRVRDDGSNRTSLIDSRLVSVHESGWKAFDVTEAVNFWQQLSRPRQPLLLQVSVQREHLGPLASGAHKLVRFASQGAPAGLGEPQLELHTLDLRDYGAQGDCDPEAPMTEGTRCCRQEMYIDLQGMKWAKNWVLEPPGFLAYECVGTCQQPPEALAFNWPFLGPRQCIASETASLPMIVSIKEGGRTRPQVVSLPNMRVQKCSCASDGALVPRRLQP
SMILES,composite z-score [1],z-score [2],composite z-score [3],composite z-score [4],composite z-score [5],composite z-score [6],composite z-score [7],composite z-score [8],composite z-score [9],composite z-score [10],composite z-score [11],composite Z-score [12],composite z-score [13],composite z-score [14],composite z-score [15],composite z-score [16],composite z-score [17],composite z-score [18],composite z-score [19],composite z-score [20]
CCCCC=C[C@@H](NC(=O)OCc1ccccc1Cl)c1ccccc1,1.4,-0.0468,0.39,1.35,1,1.08,1.97,3.06,0.28,0.922,0.997,-0.418 (inactive),1.74,0.825,0.526,2.65,0.0357,1.3,-0.747,1.13
COC(=O)[C@@]1(Cc2ccc(F)cc2)[C@H]2c3cc(C(=O)N4CCCC4)n(Cc4ccc(C)c(F)c4F)c3C[C@H]2CN1C(=O)c1ccccc1,-0.751,-0.914,-0.419,0.344,0.612,-0.119,-0.0813,0.935,0.65,-0.106,1.04,-0.474 (inactive),-0.0304,0.219,0.834,0.922,1.14,-0.451,-0.186,-0.927
NCCCCCNC(=O)[C@H]1C[C@H]2C(=O)N3CCC[C@H]3C(=O)N2[C@H]1c1cccc(OCCO)c1,1.32,0.5,-0.397,1.35,0.684,0.0375,0.14,-0.403,1.17,1.24,0.729,0.325 (inactive),0.185,0.0305,0.705,1.59,0.466,0.967,0.18,0.894
CO[C@H]1O[C@H](CO)[C@@H](OC(=O)Nc2ccc(Br)cc2)[C@@H]2OC(=O)[C@@H](Cc3ccccc3)C/C=C/C[C@H](Cc3ccccc3)C(=O)O[C@@H]12,0.816,-3.75,0.142,0.534,0.149,0.218,0.0483,1.04,0.325,0.804,0.771,-1.09 (inactive),0.11,-0.0601,0.635,1.65,0.0964,0.968,-0.173,0.516
C#Cc1cc2ccccc2oc1=O,-0.455,-3.88,-2.19,-1.07,-0.451,-0.187,0.541,-0.396,-0.402,-1.65,0.683,0.207 (inactive),-0.437,-0.126,0.637,0.688,0.216,0.343,-2.62,-0.486
COCCOC(=O)N1C(=O)[C@@]2(c3cc(C#CC4(O)CCCCCC4)ccc31)[C@H](C(=O)N1CCc3cc(OC)c(OC)cc3C1)[C@H]1C(=O)O[C@H](c3ccccc3)[C@H](c3ccccc3)N1[C@@H]2c1ccc(OCCO)cc1,1.14,-1.22,0.805,0.903,-0.392,-0.0685,-0.0011,-0.136,0.695,0.152,0.121,0.28 (inactive),-0.021,-0.0617,0.515,0.535,0.272,1.31,0.666,1.12
COCC(=C=CC[C@H](O)c1ccccc1OCCO)C[C@H](O)c1ccccn1,-0.0881,-0.267,0.155,-0.0135,-0.411,-0.18,-0.214,-0.173,-0.191,-0.0928,0.519,0.2 (inactive),-0.116,-0.0984,0.426,-0.0733,-0.144,0.544,-0.123,0.215
O=C(c1ccccc1)N1C(=O)[C@]2(Cc3ccccc31)N=C(c1ccc(OCCCO)cc1)O[C@@H]2c1ccccc1,1.44,-2.94,0.148,1.43,-0.165,-0.0758,0.108,-0.535,0.688,1.46,0.462,-0.129 (inactive),0.0691,-0.0928,0.204,2.7,0.356,1.29,0.371,1.13
COc1ccc(CCNC(=O)[C@@]2(c3ccc([N+](=O)[O-])cc3)CC(=O)N(C3CCCCC3)[C@@H]2c2ccc(CO)cc2)cc1,0.91,-0.88,-0.197,0.36,0.323,-0.0341,-0.0886,-0.203,0.774,0.823,0.143,0.665 (inactive),0.245,0.0224,0.283,1.89,0.0344,1.16,-0.0865,0.952
CC#CCO[Si](C#Cc1ccccc1)(C(C)C)C(C)C,-2.07,0.046,-0.0764,-0.0874,0.877,-0.224,-0.0769,-0.281,-0.785,-1.53,-1.33,-0.197 (inactive),-0.365,-0.156,-0.624,-0.445,-0.353,-1.18,-0.913,-1.46
CC(C)C(CO)N1C(=O)[C@@H]2C3C(=O)OCCC/C=C\[C@H]3OC23C=CCN(Cn2nnc4ccccc42)C(=O)[C@@H]13 (stereo not given in full),1.32,0.236,-0.874,-0.42,0.0878,-0.202,-0.229,0.407,1.92,-1.15,-0.37,-0.0983 (inactive),-0.256,-0.181,0.885,0.295,0.685,0.713,-0.81,-0.662
[N-]=[N+]=Nc1ccccc1C[C@@]1(C(=O)NCCN2CCOCC2)N=C(c2ccc(OCCCO)cc2)O[C@@H]1c1ccccc1N=[N+]=[N-],-0.241,-2.99,0.0057,1.94,0.455,0.0543,0.411,-0.406,1.08,1.74,0.832,-0.0662 (inactive),0.351,-0.0211,0.556,2.51,0.865,1.3,-0.198,1.04
